The entries come from a sample that favours hits as a whole.
Dicer processing = inhibitors of Dicer pre-microRNA processing, primary screen, biochemical, cat-ELCCA, chemiluminescence | Endoribonuclease Dicer (Homo sapiens), Q9UPY3 | cat-ELCCA pre-miR-21 Dicer processing; active compounds read high | z-score at 25 µM | hit rate 6% among 47,000 | AID 1347074, 2019; in the data active = z-score above about 3, passing the limit was not always enough;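 note: higher signal means more uncleaved substrate so more Dicer inhibition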
Each line names hits and unclear results; the compound was inactive in the other large screens.

Cc1ccccc1NCc1c(C#N)c2ccccc2n1C	Dicer processing 3.49
O=C(Nc1ncc(Cc2ccc(F)cc2)s1)c1cc2ccccc2c(=O)o1	none
Clc1ccc(-c2noc(-c3cccs3)n2)cc1	none
CCOc1cc(S(=O)(=O)n2ccnc2)ccc1F	none
COc1ccc(-c2cc(C(F)F)n3ncc(C(=O)N4CCSCC4)c3n2)cc1	Dicer processing 3
FC(F)(F)c1ccccc1-n1nnnc1-c1ccc(Cl)cc1Cl	none
CC1(C)Cc2nc(N3CCCC3)c(C#N)cc2CO1	none
Cc1[nH]c2ccccc2c1C1(O)C(=O)N(Cc2ccc(Cl)cc2)c2ccccc21 (stereo not drawn)	none
CCCCOc1cccc(C2c3c(oc4ccccc4c3=O)C(=O)N2c2nncs2)c1 (stereo not drawn)	none
COc1ccc(/C=C/c2nc3ccccc3n2C)cc1	none
CC1CCN(C(=O)Cn2nnc3sc4c(c3c2=O)CCC(C)C4)CC1 (stereo not drawn)	Dicer processing 3
O=C(O)c1ccc(N2C(=O)c3cccnc3C2=O)cc1	Dicer processing 4.5
CCCCC(=O)N(c1ccc2oc(=O)sc2c1)S(=O)(=O)c1ccc(OC)cc1	none
COc1ccccc1NC(=O)Nc1nc(-c2ccc(F)c(F)c2)cs1	none
CC(=O)Nc1ccc(C)cc1N=Cc1ccc2c(c1)OCO2	none
Cc1cc(=O)n2ncnc2n1CC(=O)NN	Dicer processing 3.1
CCCCCOc1ccc(C2Nc3ccccc3NC3=C2C(=O)CC(C)(C)C3)cc1 (stereo not drawn)	none
COC(=O)CN(C#N)c1nc(N(C)C)nc(N(C)C)n1	none
CC1CCc2c(sc(NC(=O)c3ccco3)c2C(=O)N2CCOCC2)C1 (stereo not drawn)	Dicer processing 3
COCCOC(=O)C1=C(C)NC2=C(C(=O)CCC2)C1c1ccc(C)s1 (stereo not drawn)	none
CCN(CC)CCSc1nc(O)c(C(C)C)c(=O)[nH]1	Dicer processing 4.2
CN(C)C(=O)C12CCC(C)(C(=O)C1)C2(C)C (stereo not drawn)	Dicer processing 3.1
Cc1cc(NNC(=O)c2ccccc2Cl)nc2c1c(C)nn2C	none
O=C(NNc1cc(C(F)(F)F)ccc1Cl)NC(=O)c1ccccc1Cl	none
NC(=O)N/N=C/c1coc2ccccc2c1=O	none
CCCCCCCNC1CC(=O)N(c2ccc(F)cc2)C1=O (stereo not drawn)	Dicer processing 3.9
O=C1c2c(O)cccc2Cc2cccc(O)c21	none
COc1ccccc1N1CCN(C(=O)C(C)Oc2ccnc3c(C)ccc(C)c23)CC1 (stereo not drawn)	Dicer processing 3.6
CC(C)n1c(CN2CCN(c3ccccc3F)CC2)nc2c1c(=O)n(C)c(=O)n2C	none
Cc1cc(S(=O)(=O)Nc2ccc(F)cc2F)cc(C)c1F	none
CC(C)c1ccc2oc(-c3ccc(N)cc3)nc2c1	none
COC(=O)c1ccc2c(c1)N(C)S(=O)(=O)/C(=C\N(C)C)C2=O	none
O=C1CC(Sc2cccs2)C(=O)N1c1ccccc1 (stereo not drawn)	none
NCCCC(N)(C(=O)O)C(F)F (stereo not drawn)	none
CC(C)(C)c1ccc(NC(=O)Nc2sccc2-c2nc3ccccc3s2)cc1	none
O=C1CCCc2c1ccc1c3c(ccc21)C(=O)CCC3	none
O=C(Nc1nnc(C2CC2)s1)C1CC1	none
COc1ccc(C2Nc3c(C)cccc3-c3cc(C)nn32)c(OC)c1 (stereo not drawn)	none
Nc1ccc(O)c(C(=O)O)c1	none
O=c1oc(-c2ccccc2Cl)nn1-c1cc(C(F)(F)F)ccn1	none
CCCN1C(=O)C(O)(CC(=O)c2cc(OC)ccc2OC)c2cc(Br)ccc21 (stereo not drawn)	none
CC(=O)OC[C@H]1OC=C[C@@H](OC(C)=O)[C@@H]1OC(C)=O	none
c1ccc2oc(-c3ccc(-c4nc5ccccc5o4)cc3)nc2c1	none
COc1cc(C(CN2CCCCC2)c2nc(-c3ccccc3)nn(CN3CCCCC3)c2=O)cc(OC)c1OC (stereo not drawn)	none
Cc1ccc(-c2nc(-c3ccccc3)no2)cc1	none
CC(C)C[C@H](NC(=O)c1ccc(Cl)cc1Cl)C(=O)O	none
Cc1ccc2nc(C)cc(NCCO)c2c1	none
CCOC(=O)c1cc(-c2ccc(Cl)cc2)n(-c2ccccc2)c1C	none
O=C(c1ccc(Cl)cc1)N1CCSC1=S	none
Cc1onc(-c2ccccc2)c1C(=O)Nc1sc2c(c1C#N)CCC(C)C2 (stereo not drawn)	Dicer processing 4.72
CCOC(=O)c1c(SC)[nH]c2c(C(F)(F)F)cccc2c1=O	none
CCCCOC(=O)Nc1nc2ccc(C)cc2s1	none
O=C(Nc1ccc(F)cc1F)C(=S)NCc1cccs1	none
O=C(CSc1nc2ccccc2nc1N1CCCC1)Nc1ccc(Br)cc1	none
c1cncc(CN2CNc3nc4ccccc4n3C2)c1	Dicer processing 3
CCCCN1CN(CCc2ccccc2)CC2=C1CC(C)(C)CC2=O	none
O=C1c2ccccc2C(=O)C1c1ccc2ccccc2n1	none
O=C(CCSc1nc(-c2ccc3c(c2)OCO3)cc(C(F)(F)F)n1)N1CCCC1	none
Cc1ccc(/C(O)=C2/C(=O)C(=O)N(c3ccc(O)cc3)C2c2ccccc2)cc1 (stereo not drawn)	none
COc1ccc(/C=N/N=C/c2ccc(OC)c(OC)c2)cc1OC	none
Cn1[nH]c(=O)cc1C(=O)N/N=C/c1ccc(Cl)cc1	none
Cc1nc([N+](=O)[O-])cn1Cc1ccccc1	none
Cc1cc(C)c(C#N)c(Sc2ncnc3c2nnn3Cc2ccccc2)n1	none
CNC(=O)c1ccccc1S(=O)c1cccc2cccc(C(=O)NC)c12 (stereo not drawn)	none
Cn1c2c(c(=O)n(C)c1=O)C(c1cccc(Cl)c1)C1=C(CCCC1=O)N2 (stereo not drawn)	none
Cc1nn(S(=O)(=O)c2ccccc2)c(C)c1Sc1ccc(Cl)cc1	none
Cc1ccc(O)c(C2=Nc3ccccc3C2(C)C)c1	none
O=S(=O)(CS(=O)(=O)Nc1ccc(Oc2ccc(F)cc2F)nc1)Nc1ccc(Oc2ccc(F)cc2F)nc1	none
O=C(O)CN(Cc1ccccc1)Cc1ccccc1	none
O=C(Nc1cccc2cccnc12)c1ccco1	none
Cc1ccc2c(=O)c(C(=O)c3ccccc3)coc2c1	Dicer processing 5.5
CCCn1c(SCCO)nc2ccccc21	none
Nc1ccc(Oc2ccccc2)cc1	Dicer processing 5
CCOC(=O)c1nnc2cc(C)nn2c1C	none
CN1C2CCC1CC(NC(=O)CSc1ccc(C(C)(C)C)cc1)C2 (stereo not drawn)	none
COc1ccc(C2Nc3c(C)cccc3-c3cc(C)nn32)cc1O (stereo not drawn)	Dicer processing 3.86
Cn1c(=O)c(I)c(O)c2ccccc21	Dicer processing 5.3
Cc1cc(C)nc(N2CCN(C(=O)CSc3nc4ccccc4nc3N3CCCCC3)CC2)n1	none
Cc1c2c(=O)n(-c3nc4ccccc4s3)nc-2cc(O)n1Cc1ccccc1	none
CC(C)n1c(C(O)c2ccc3c(c2)OCO3)nc2ccccc21 (stereo not drawn)	none
Cc1oc2ccc(NS(=O)(=O)c3ccc(Cl)cc3)cc2c1C(=O)O	none
Cc1ccc(Oc2c(C(F)(F)F)oc3c(CN4CC(C)OC(C)C4)c(O)ccc3c2=O)cc1 (stereo not drawn)	none
Cn1c(-c2ccccc2)cn2cc(-c3ccccc3)nc12	none

Assay outcomes deposited in PubChem BioAssay by Center for Chemical Genomics, University of Michigan.
